Targets with a hit are over-represented here; the source holds about 8,800 in all. About 0.5% of all pairs of compound and target were hits. Unmarked numbers belong to inactive results.
Key:
Assay in all cases: log2 fold change, soluble protein after heating vs DMSO (PISA); higher = thermal stabilisation; K562 lysate, 10 uM; active = over 0.2 and 3.5 SD of the protein, either way, in both replicates (recomputed)
alvocidib = compound: CN1CC[C@H](c2c(O)cc(O)c3c(=O)cc(-c4ccccc4Cl)oc23)[C@H](O)C1 [alvocidib]
Method in brief: (§1)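 To prepare the extract, K562 pellets were dounce-homogenised in PBS pH 7.4 with 1 mM MgCl2, giving crude material at 1 mg/mL protein. This was treated with 10 μM compound for 30 min, then heated in aliquots for 3 min over 48°C-58°C before pooling and addition of NP-40 to 0.5% at 4°C. Centrifugation at 21,000xg for 90 min left soluble protein in the supernatant, which TMTpro 16plex LC-MS/MS quantified with equalised channel sums. Results are log-two fold changes in thermal stability compared with solvent controls, from duplicates.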

Tubastatin A = compound: CN1CCc2c(c3ccccc3n2Cc2ccc(C(=O)NO)cc2)C1 [Tubastatin A]
Method in brief: as §1

[1] = compound: CNC(=O)C1=CC=CC=C1NC2=NC(=NC=C2Cl)NC3=C(C=C(C=C3)N4CCOCC4)OC
Method in brief: as §1

defactinib = compound: CNC(=O)c1ccc(Nc2ncc(C(F)(F)F)c(NCc3nccnc3N(C)S(C)(=O)=O)n2)cc1 [defactinib]
Method in brief: as §1

[2] = compound: CNc1nc(-c2ccc3c(N)n[nH]c3c2)cc(N2C[C@@H](C(=O)NC3CCCCC3)CC[C@H]2C)n1
Method in brief: as §1

encorafenib = compound: COC(=O)N[C@@H](C)CNc1nccc(-c2cn(C(C)C)nc2-c2cc(Cl)cc(NS(C)(=O)=O)c2F)n1 [encorafenib]
Method in brief: as §1

[3] = compound: COC(=O)[C@H](CCSC)NC(=O)C1=C(C=C(C=C1)NC[C@H](CS)N)C2=CC=CC=C2
Method in brief: as §1

alisertib = compound: COc1cc(Nc2ncc3c(n2)-c2ccc(Cl)cc2C(c2c(F)cccc2OC)=NC3)ccc1C(=O)O [alisertib]
Method in brief: as §1

[4] = compound: COc1cc2nc(-c3cc(F)ccc3O)nc(N[C@@H]3CNC[C@H]3C(C)(C)O)c2cc1OC
Method in brief: as §1

gefitinib = compound: COc1cc2ncnc(Nc3ccc(F)c(Cl)c3)c2cc1OCCCN1CCOCC1 [gefitinib]
Method in brief: as §1

Sequence of UniProt P50570 (P50570 whole entry, looked up): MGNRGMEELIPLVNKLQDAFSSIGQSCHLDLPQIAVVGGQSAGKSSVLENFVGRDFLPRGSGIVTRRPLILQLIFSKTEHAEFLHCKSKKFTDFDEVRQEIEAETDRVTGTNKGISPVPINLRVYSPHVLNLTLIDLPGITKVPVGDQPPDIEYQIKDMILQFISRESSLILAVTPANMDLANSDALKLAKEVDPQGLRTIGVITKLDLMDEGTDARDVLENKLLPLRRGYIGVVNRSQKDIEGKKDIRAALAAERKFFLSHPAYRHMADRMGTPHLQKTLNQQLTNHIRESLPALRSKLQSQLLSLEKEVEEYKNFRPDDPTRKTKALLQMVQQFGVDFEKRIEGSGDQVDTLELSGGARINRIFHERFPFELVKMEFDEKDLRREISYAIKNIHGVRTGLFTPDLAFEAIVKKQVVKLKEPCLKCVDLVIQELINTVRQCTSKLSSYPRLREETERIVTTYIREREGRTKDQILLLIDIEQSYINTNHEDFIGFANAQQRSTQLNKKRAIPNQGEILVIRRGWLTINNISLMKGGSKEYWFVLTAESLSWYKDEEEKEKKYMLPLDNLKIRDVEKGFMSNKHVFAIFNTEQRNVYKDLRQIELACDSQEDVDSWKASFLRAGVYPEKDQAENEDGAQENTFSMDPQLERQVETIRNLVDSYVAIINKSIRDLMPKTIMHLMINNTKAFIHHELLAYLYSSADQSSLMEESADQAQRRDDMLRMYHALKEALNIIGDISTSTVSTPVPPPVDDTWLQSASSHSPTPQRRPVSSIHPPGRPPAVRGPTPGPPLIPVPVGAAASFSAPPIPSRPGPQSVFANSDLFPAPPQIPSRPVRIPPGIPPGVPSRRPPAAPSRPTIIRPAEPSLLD
Sequence of UniProt P30622 (P30622 whole entry, looked up): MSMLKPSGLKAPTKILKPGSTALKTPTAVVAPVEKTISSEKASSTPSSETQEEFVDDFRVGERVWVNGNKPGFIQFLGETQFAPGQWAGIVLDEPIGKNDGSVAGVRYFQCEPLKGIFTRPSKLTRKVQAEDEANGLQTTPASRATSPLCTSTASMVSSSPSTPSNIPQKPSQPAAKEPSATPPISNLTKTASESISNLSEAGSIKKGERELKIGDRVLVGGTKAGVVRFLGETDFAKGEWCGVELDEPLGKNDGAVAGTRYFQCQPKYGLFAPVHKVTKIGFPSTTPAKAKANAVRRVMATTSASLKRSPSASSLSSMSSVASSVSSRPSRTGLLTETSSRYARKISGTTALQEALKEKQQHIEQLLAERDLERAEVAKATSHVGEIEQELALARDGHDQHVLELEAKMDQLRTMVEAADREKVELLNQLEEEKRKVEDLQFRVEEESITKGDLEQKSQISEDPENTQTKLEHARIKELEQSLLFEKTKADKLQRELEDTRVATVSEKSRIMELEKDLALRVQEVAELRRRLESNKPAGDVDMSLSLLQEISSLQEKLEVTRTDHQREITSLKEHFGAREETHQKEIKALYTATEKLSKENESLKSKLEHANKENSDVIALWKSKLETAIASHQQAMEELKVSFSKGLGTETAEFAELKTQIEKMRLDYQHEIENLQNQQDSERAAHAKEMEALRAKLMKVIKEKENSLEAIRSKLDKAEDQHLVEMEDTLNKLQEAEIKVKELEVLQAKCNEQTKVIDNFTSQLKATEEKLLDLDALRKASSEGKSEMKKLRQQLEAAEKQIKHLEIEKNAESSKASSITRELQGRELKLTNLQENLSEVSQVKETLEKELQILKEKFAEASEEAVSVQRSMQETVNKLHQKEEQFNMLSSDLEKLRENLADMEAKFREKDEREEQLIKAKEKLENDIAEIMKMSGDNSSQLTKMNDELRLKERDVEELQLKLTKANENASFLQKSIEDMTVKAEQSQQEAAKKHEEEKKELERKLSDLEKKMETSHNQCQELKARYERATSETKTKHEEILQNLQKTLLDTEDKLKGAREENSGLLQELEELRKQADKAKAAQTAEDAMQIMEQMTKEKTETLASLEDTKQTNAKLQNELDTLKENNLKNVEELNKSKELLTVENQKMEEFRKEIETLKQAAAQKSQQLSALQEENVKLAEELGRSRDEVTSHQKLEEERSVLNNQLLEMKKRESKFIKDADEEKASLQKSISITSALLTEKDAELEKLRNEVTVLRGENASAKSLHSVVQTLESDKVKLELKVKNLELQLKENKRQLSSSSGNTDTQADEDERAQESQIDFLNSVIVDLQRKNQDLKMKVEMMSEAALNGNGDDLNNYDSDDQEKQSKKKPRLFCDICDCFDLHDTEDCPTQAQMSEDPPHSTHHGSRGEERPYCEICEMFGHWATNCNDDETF
Sequence of UniProt Q13217 (Q13217 whole entry, looked up): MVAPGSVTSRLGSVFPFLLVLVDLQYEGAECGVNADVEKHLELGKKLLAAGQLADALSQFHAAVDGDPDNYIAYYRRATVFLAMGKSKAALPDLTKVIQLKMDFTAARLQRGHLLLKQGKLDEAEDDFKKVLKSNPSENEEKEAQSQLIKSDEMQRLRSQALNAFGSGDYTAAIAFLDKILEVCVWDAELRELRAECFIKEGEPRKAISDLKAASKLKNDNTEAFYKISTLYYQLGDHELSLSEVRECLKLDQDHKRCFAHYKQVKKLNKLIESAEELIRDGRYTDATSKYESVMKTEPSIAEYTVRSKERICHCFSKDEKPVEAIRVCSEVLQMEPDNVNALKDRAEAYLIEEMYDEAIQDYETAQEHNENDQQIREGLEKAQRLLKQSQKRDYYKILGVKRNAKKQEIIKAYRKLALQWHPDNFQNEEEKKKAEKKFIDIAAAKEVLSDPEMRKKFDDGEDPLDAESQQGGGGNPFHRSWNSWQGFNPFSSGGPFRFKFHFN
Sequence of UniProt P31146 (P31146 whole entry, looked up): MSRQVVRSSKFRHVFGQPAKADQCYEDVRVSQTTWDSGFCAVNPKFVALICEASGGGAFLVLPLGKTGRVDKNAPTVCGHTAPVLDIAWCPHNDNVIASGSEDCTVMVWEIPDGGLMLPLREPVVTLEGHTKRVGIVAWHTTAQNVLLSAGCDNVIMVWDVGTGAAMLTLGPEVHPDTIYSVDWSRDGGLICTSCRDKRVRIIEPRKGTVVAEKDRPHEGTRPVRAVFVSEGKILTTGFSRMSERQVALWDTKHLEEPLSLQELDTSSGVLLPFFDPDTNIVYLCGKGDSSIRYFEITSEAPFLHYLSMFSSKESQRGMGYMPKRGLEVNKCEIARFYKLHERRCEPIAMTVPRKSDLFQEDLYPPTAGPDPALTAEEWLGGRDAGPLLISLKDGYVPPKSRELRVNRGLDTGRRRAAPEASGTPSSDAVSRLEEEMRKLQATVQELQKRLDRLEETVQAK
Sequence of UniProt Q9P0U4 (Q9P0U4 whole entry, looked up): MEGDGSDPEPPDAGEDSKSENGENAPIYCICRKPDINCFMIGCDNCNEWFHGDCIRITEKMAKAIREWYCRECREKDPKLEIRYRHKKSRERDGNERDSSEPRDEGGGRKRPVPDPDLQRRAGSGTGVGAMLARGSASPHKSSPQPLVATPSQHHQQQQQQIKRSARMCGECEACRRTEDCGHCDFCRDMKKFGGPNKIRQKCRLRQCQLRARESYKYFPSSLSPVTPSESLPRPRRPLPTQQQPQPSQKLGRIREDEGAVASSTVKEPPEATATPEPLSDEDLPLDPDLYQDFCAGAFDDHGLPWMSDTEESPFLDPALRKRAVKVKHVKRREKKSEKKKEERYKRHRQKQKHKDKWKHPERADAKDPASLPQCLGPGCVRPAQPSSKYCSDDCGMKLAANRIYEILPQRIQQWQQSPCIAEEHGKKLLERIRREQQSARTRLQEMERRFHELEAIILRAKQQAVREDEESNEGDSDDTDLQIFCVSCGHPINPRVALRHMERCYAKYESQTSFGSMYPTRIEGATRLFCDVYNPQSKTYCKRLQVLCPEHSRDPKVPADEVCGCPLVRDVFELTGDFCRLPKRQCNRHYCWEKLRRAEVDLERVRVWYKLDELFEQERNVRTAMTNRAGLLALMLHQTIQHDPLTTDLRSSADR
Sequence of UniProt O15247 (O15247 whole entry, looked up): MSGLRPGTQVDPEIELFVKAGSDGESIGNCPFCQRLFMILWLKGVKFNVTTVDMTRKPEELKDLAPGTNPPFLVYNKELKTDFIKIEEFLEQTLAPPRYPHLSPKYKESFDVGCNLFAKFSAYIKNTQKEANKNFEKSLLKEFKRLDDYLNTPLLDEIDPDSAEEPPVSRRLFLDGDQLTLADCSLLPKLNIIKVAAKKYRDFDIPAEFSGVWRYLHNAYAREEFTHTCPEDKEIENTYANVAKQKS
Sequence of UniProt P41240 (P41240 whole entry, looked up): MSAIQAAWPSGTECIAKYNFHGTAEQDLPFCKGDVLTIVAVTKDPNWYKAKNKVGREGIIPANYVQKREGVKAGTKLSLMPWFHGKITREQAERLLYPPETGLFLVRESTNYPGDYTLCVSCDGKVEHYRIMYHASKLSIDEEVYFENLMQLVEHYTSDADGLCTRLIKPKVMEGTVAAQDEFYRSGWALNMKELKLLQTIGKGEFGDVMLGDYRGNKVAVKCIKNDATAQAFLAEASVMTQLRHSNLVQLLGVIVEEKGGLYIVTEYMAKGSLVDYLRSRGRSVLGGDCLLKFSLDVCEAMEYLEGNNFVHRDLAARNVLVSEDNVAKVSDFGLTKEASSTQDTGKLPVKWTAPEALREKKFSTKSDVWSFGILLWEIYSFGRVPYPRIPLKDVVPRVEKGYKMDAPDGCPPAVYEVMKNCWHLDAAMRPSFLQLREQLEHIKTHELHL
Sequence of UniProt P61923 (P61923 whole entry, looked up): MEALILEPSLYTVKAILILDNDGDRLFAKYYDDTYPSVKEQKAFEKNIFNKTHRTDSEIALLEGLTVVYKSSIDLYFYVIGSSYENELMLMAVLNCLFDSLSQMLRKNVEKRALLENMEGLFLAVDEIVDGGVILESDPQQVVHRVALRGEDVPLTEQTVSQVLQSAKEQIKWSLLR
Sequence of UniProt Q9H3Z4 (Q9H3Z4 whole entry, looked up): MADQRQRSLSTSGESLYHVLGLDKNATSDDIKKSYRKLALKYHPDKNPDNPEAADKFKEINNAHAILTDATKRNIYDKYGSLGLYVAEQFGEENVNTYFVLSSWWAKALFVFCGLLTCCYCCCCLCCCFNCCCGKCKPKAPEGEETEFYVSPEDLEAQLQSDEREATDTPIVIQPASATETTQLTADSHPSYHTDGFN

Target | log2 fold change (alvocidib) | log2 fold change (Tubastatin A) | log2 fold change [1] | log2 fold change (defactinib) | log2 fold change [2] | log2 fold change (encorafenib) | log2 fold change [3] | log2 fold change (alisertib) | log2 fold change [4] | log2 fold change (gefitinib)
DCTN1 isoform 4 (UniProt Q14203) | 0.3 | -0.254 | 0.212 | -0.046 | 0.105 | 0.078 | -0.064 | 0.107 | -0.05 | 0.051
DNAJC5 (UniProt Q9H3Z4) | -0.216 | 0.062 | 0.019 | 0.011 | 0.054 | 0.016 | -0.057 | -0.119 | 0.019 | -0.039
CSNK2A1 (UniProt P68400) | 0.077 | 0.019 | 0.337 (active) | 0.056 | -0.002 | -0.004 | -0.005 | 0.012 | 0.112 | -0.024
COPZ1 isoform 4 (UniProt P61923) | 0.084 | 0.055 | 0.081 | 0.166 | -0.093 | -0.011 | -0.049 | 0.045 | -0.077 | -0.142
COG3 (UniProt Q96JB2) | -0.023 | -0.09 | 0.042 | -0.016 | -0.041 | -0.013 | -0.045 | 0.032 | -0.018 | -0.026
CMIP (UniProt Q8IY22) | 0.002 | -0.161 | 0.001 | 0.061 | -0.015 | 0.078 | 0.025 | -0.012 | -0.016 | 0.007
CORO1A (UniProt P31146) | 0 | -0.02 | 0.013 | -0.034 | 0.037 | -0.051 | 0.144 | -0.018 | -0.021 | -0.037
CSPP1 (UniProt Q1MSJ5) | -0.031 | -0.03 | -0.028 | -0.086 | 0.095 | 0.119 | -0.195 | 0.027 | 0.218 | -0.054
CLIC2 (UniProt O15247) | 0.002 | -0.002 | 0.034 | 0.03 | 0.024 | -0.016 | 0.018 | 0.02 | -0.014 | -0.038
DNM2 (UniProt P50570) | 0.037 | -0.051 | 0.024 | 0.007 | 0.029 | -0.004 | 0.061 | 0.014 | -0.02 | 0.006
CORO7 isoform 3 (UniProt P57737) | 0.023 | -0.087 | -0.008 | 0.028 | 0.007 | -0.008 | 0.114 | 0.007 | -0.069 | -0.047
DIAPH1 (UniProt O60610) | 0.03 | 0 | -0.003 | -0.018 | -0.013 | 0.003 | 0.051 | 0.005 | 0.006 | -0.001
DICER1 (UniProt Q9UPY3) | -0.032 | -0.172 | 0.112 | 0.046 | -0.003 | 0.037 | 0.039 | 0.012 | -0.022 | -0.027
DCP2 (UniProt Q8IU60) | 0.023 | -0.195 | -0.013 | -0.045 | 0 | 0 | -0.117 | -0.02 | 0 | 0.041
DNAJC3 (UniProt Q13217) | 0.004 | 0.073 | 0.005 | 0.021 | -0.029 | 0.044 | 0.011 | 0 | 0.005 | 0.026
CHEK1 (UniProt O14757) | 0.01 | 0.072 | -0.063 | -0.021 | -0.002 | 0.002 | -0.008 | 0.008 | -0.178 | 0.013
CXXC1 isoform 2 (UniProt Q9P0U4) | -0.003 | -0.138 | -0.021 | -0.004 | 0.468 (active) | -0.032 | 0.152 | 0.069 | 0.068 | 0.015
COASY isoform 2 (UniProt Q13057) | 0.015 | -0.124 | -0.003 | 0.064 | -0.023 | -0.012 | 0.032 | 0.023 | -0.025 | -0.005
CKM (UniProt P06732) | -0.126 | -0.091 | -0.049 | -0.033 | -0.037 | 0.016 | 0.026 | -0.015 | 0.031 | -0.065
CNK3/IPCEF1 isoform 2 (UniProt G9CGD6) | -0.483 | -0.048 | -0.012 | -0.082 | -0.007 | 0.041 | -0.062 |  |  | 
DNAH10 (UniProt Q8IVF4) | -0.248 | 0.056 | -0.086 | -0.074 | 0.246 | -0.04 | -0.001 | 0.027 | 0.046 | 0.043
CLPTM1L (UniProt Q96KA5) | 0.001 | -0.064 | -0.131 | 0.015 | -0.204 | 0.021 | -0.029 | 0.054 | -0.097 | 0.011
COMT (UniProt P21964) | 0.012 | -0.162 | -0.016 | 0.016 | -0.013 | 0.028 | 0.059 | 0.022 | 0.025 | 0.013
CYP24A1 (UniProt Q07973) | -0.258 | 0.163 | -0.021 | -0.158 | 0.226 | 0.011 | 0.043 | 0.049 | 0.13 | -0.05
DHCR7 (UniProt Q9UBM7) | -0.008 | -0.038 | -0.008 | 0.016 | -0.031 | 0.019 | 0.037 | 0.029 | -0.008 | -0.035
CHEK2 (UniProt O96017) | 0.093 | -0.007 | 0.207 (active) | 0.022 | -0.085 | -0.022 | 0.092 | 0 | -0.052 | 0.09
CLIP1 isoform 1 (UniProt P30622) | -0.005 | 0.038 | 0.014 | -0.006 | -0.008 | 0.003 | -0.03 | -0.016 | 0.014 | 0.001
CSK (UniProt P41240) | 0.076 | -0.088 | 0.262 | 0.068 | -0.027 | -0.026 | -0.063 | 0.072 | -0.008 | -0.01
CLASP2 isoform 3 (UniProt O75122) | -0.151 | -0.103 | 0.007 | -0.051 | -0.003 | 0.035 | -0.008 | 0.032 | 0 | -0.007
CLCN3 (UniProt P51790) | -0.03 | -0.012 | -0.042 | -0.024 | -0.194 | 0.05 | 0.003 | 0.005 | -0.043 | 0.029

— the supplement of paper PMC10849652
